# Laboratory results from publication PMC7862700, “An all-to-all approach to the identification of sequence-specific readers for epigenetic DNA modifications on cytosine”.
# How the values were obtained:
# Assay in all cases: DAPPL (digital affinity profiling via proximity ligation, sequencing); 10 mM Tris-HCl pH 7.5, 50 mM NaCl, 1 mM DTT, 4% glycerol, room temperature, 30 min; GST-TFs on glutathione beads, 16-mer random dsDNA library, 0.1% formaldehyde crosslink after washing; high values mean tight binding
# Conditions in all cases: protein: recombinant; tags: N-terminal GST; dsDNA, one strand shown
# [1] = molecular target: T1, ELK1 (Homo sapiens, UniProt P19419 1-428)
# T1 sequence: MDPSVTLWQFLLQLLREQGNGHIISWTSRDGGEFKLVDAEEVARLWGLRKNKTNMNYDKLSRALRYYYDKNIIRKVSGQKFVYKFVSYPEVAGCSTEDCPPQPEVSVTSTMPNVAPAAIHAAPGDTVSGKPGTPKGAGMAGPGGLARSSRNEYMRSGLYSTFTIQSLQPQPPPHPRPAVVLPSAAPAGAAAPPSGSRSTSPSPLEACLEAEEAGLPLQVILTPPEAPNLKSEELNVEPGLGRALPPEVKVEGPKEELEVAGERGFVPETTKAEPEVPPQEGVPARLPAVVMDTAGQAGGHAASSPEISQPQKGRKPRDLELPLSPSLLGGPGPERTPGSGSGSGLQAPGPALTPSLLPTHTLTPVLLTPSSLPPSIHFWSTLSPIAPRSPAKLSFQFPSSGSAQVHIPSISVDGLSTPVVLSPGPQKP
# Procedure, shortened: (§1)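 Sequencing on an Illumina NextSeq500 followed washing, crosslinking with 0.1% formaldehyde, proximity ligation (BsaI/T4 ligase, 1 h, 37 °C) and PCR amplification of pools that had been incubated for 30 min at room temperature with 200 nmole of a random double-stranded 16-mer DNA library in Tris/NaCl/DTT/glycerol buffer. Each pool held DNA-barcoded human transcription factors, expressed in yeast as GST fusions and captured on glutathione beads, plus a tag-only sample. Binding signal is a hexamer's read frequency for a factor divided by its frequency in the tag-only sample.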
# [2] = molecular target: T2, GABPA (Homo sapiens, UniProt Q06546 1-454)
# T2 sequence: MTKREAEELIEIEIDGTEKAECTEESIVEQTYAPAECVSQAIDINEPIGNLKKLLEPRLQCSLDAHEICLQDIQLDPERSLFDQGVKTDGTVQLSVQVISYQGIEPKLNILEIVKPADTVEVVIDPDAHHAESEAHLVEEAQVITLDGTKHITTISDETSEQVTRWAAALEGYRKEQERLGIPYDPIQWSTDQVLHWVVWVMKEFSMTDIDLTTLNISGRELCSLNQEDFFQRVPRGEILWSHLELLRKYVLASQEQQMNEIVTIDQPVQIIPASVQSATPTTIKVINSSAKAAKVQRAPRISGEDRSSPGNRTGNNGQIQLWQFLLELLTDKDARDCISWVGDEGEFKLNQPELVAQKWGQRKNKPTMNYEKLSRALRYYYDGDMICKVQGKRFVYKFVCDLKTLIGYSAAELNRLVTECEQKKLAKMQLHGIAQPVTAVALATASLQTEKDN
# Procedure, shortened: as §1
# [3] = molecular target: T3, ERG (Homo sapiens, UniProt P11308 1-479)
# T3 sequence: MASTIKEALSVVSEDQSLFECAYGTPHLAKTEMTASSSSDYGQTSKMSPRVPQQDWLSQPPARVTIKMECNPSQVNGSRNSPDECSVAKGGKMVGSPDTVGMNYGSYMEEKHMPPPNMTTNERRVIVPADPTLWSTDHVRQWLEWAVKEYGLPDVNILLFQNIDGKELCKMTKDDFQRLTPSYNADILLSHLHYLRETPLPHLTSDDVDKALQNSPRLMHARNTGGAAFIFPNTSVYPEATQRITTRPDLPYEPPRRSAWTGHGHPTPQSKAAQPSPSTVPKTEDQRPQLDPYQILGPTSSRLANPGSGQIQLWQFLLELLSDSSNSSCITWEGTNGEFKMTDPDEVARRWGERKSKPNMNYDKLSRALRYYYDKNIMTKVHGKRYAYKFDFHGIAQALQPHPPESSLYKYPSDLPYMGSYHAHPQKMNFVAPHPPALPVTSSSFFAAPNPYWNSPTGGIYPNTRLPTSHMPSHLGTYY
# Procedure, shortened: as §1
# [4] = molecular target: ELF1 (Homo sapiens, UniProt P32519 1-619)
# Procedure, shortened: as §1
# [5] = molecular target: T4, EHF (Homo sapiens, UniProt Q9NZC4 1-300)
# T4 sequence: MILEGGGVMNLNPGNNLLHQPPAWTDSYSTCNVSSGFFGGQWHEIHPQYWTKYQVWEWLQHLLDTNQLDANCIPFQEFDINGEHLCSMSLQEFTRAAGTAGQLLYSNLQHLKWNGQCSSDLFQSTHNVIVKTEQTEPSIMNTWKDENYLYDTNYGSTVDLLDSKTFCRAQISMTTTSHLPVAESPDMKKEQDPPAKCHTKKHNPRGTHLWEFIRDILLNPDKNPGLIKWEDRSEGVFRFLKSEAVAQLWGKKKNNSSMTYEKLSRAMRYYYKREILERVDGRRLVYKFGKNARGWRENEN
# Procedure, shortened: as §1
# [6] = molecular target: SPIB (Homo sapiens, UniProt Q01892 1-262)
# Procedure, shortened: as §1
# [7] = molecular target: T5, FEV (Homo sapiens, UniProt Q99581 1-238)
# T5 sequence: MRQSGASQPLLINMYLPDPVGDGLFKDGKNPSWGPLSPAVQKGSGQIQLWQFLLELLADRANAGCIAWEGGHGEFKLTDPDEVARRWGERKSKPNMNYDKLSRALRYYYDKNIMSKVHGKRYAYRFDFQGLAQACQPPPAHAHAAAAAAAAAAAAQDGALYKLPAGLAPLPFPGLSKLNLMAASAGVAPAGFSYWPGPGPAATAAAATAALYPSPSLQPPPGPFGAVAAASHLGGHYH
# Procedure, shortened: as §1
# [8] = molecular target: ETV5 (Homo sapiens, UniProt P41161 1-510)
# Procedure, shortened: as §1
# [9] = molecular target: ELF4 (Homo sapiens, UniProt Q99607 1-663)
# Procedure, shortened: as §1
# [10] = molecular target: T6, ELK4 (Homo sapiens, UniProt P28324-2 1-405)
# T6 sequence: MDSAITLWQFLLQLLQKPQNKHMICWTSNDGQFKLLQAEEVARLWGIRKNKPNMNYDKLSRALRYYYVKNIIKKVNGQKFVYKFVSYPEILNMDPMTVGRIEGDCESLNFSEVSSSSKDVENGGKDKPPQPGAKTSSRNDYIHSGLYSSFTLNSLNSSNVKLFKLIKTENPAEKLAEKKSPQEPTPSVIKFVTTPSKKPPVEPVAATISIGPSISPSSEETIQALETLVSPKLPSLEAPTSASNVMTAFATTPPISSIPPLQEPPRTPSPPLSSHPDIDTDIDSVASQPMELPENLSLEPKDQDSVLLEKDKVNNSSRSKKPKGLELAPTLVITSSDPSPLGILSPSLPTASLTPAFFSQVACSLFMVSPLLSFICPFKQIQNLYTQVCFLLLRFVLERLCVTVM
# Procedure, shortened: as §1
# [11] = molecular target: T7, ETV2 (Homo sapiens, UniProt O00321 1-342)
# T7 sequence: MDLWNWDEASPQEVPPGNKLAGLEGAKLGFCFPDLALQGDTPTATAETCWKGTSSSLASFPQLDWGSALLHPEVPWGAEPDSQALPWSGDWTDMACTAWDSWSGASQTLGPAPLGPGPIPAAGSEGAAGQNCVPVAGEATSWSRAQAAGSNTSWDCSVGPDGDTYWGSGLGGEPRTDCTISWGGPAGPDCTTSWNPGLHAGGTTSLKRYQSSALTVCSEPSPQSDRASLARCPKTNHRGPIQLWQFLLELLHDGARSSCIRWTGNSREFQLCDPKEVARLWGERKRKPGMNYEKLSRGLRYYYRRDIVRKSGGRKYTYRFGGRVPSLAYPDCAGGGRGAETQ
# Procedure, shortened: as §1
# [12] = molecular target: T8, ELF3 (Homo sapiens, UniProt P78545 1-371)
# T8 sequence: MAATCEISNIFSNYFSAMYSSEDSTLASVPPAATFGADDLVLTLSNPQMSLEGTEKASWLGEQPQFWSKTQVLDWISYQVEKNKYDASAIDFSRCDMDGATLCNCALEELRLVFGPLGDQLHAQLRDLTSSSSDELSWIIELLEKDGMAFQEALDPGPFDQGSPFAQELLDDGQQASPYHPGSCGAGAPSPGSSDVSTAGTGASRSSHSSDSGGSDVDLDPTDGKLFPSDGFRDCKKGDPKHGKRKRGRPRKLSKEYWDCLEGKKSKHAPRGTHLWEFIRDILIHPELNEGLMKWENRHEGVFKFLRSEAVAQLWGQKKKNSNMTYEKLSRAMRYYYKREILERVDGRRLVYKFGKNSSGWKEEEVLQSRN
# Procedure, shortened: as §1
# [13] = molecular target: T9, ERF (Homo sapiens, UniProt P50548 1-548)
# T9 sequence: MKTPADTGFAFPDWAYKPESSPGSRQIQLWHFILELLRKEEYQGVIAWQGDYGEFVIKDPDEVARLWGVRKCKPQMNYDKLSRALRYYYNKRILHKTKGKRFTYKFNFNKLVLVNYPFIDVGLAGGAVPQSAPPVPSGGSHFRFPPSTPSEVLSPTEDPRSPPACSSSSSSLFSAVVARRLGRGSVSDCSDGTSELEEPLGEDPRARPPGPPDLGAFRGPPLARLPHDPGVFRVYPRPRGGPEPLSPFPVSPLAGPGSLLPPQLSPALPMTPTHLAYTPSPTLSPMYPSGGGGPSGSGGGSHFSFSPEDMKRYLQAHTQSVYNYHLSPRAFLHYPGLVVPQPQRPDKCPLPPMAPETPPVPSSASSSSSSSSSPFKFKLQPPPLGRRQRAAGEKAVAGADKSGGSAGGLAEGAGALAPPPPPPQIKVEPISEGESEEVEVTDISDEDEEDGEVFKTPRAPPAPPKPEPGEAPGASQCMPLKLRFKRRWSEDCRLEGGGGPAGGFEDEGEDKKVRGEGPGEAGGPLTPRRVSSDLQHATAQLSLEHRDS
# Procedure, shortened: as §1
# [14] = molecular target: T10, ETV3L (Homo sapiens, UniProt Q6ZN32 1-361)
# T10 sequence: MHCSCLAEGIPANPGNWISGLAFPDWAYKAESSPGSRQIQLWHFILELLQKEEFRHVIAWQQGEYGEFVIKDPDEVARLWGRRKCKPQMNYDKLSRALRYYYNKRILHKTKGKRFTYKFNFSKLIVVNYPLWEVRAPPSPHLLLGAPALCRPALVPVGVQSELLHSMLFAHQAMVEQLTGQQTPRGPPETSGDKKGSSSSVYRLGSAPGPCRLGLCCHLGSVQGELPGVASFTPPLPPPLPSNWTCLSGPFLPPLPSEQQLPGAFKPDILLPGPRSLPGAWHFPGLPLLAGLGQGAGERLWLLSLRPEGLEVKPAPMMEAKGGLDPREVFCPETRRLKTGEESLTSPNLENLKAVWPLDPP
# Procedure, shortened: as §1
# [15] = molecular target: T11, ETS2 (Homo sapiens, UniProt P15036 1-469)
# T11 sequence: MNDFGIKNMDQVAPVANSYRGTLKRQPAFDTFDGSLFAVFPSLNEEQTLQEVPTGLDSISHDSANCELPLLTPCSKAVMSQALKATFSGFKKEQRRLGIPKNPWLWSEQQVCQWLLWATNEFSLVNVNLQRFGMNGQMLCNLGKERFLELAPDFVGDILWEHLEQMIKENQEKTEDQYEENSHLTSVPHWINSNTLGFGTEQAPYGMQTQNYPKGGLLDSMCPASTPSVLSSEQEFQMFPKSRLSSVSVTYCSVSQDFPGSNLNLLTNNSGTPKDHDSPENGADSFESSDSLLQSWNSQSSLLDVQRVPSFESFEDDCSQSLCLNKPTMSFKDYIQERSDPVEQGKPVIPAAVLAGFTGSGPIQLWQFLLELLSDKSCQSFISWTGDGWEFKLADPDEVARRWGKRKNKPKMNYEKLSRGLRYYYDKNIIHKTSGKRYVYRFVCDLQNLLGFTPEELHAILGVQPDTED
# Procedure, shortened: as §1
# [16] = molecular target: T12, SPDEF (Homo sapiens, UniProt O95238 1-335)
# T12 sequence: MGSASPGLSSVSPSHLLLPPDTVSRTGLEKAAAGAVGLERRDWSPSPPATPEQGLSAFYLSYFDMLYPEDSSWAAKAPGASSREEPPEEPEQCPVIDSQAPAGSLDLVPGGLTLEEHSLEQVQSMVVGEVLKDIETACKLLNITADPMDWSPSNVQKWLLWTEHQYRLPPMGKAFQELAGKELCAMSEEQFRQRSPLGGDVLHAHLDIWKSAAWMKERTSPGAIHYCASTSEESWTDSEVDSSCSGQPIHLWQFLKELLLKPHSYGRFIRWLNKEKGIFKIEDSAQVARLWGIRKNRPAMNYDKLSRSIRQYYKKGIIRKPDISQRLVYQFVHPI
# Procedure, shortened: as §1
# [17] = molecular target: ETV6 (Homo sapiens, UniProt P41212 1-452)
# Procedure, shortened: as §1
# ELF4, sequence (Q99607 whole entry): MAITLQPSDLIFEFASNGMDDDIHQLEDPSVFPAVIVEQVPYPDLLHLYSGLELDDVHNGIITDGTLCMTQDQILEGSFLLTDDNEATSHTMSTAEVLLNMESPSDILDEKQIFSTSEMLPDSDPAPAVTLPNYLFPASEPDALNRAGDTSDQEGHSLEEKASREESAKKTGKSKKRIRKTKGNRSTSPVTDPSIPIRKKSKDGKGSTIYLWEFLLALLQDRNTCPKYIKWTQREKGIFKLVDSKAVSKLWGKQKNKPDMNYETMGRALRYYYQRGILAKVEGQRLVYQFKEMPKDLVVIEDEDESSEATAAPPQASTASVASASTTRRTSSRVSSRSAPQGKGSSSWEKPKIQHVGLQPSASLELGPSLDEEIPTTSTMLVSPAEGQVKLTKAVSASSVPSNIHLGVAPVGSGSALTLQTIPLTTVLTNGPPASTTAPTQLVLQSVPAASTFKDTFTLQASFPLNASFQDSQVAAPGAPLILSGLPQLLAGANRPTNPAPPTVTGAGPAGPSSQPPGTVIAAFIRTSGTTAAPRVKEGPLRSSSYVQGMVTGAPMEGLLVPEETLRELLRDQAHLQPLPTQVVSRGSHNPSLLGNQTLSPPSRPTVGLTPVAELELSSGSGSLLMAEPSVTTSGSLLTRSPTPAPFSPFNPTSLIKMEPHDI
# SPIB, sequence (Q01892 whole entry): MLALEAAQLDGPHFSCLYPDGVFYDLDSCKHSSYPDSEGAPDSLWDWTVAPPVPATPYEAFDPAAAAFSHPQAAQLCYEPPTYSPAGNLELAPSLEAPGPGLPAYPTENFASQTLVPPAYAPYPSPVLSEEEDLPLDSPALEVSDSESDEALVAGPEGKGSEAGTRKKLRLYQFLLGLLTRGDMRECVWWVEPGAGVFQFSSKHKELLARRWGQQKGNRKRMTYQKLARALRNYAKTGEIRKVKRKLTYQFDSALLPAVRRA
# ETV6, sequence (P41212 whole entry): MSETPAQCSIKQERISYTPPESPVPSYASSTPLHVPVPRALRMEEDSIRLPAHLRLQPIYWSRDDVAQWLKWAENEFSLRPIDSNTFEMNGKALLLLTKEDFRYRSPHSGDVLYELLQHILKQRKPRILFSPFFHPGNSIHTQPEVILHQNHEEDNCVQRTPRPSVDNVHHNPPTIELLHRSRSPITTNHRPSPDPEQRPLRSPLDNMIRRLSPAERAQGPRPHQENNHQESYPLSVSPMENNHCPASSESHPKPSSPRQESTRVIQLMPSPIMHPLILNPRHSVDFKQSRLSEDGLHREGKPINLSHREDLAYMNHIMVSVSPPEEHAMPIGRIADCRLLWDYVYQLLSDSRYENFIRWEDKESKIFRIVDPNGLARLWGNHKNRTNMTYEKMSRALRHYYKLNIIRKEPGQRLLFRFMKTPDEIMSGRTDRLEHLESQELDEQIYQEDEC
# ELF1, sequence (P32519 whole entry): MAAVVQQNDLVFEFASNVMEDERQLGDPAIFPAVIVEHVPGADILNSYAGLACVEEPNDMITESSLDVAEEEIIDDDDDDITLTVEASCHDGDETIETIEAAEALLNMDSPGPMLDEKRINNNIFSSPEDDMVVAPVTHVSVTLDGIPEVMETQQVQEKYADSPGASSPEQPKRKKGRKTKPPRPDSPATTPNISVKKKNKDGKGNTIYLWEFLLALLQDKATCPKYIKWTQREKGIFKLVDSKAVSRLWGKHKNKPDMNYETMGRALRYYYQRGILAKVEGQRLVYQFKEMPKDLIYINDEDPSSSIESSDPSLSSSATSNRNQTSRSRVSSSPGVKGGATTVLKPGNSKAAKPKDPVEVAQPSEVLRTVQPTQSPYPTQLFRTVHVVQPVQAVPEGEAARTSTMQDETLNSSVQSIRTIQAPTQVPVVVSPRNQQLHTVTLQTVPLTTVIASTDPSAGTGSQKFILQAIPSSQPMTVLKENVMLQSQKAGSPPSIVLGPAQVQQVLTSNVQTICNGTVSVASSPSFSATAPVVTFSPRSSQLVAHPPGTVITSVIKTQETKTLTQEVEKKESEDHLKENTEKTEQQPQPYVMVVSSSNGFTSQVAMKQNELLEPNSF
# ETV5, sequence (P41161 whole entry): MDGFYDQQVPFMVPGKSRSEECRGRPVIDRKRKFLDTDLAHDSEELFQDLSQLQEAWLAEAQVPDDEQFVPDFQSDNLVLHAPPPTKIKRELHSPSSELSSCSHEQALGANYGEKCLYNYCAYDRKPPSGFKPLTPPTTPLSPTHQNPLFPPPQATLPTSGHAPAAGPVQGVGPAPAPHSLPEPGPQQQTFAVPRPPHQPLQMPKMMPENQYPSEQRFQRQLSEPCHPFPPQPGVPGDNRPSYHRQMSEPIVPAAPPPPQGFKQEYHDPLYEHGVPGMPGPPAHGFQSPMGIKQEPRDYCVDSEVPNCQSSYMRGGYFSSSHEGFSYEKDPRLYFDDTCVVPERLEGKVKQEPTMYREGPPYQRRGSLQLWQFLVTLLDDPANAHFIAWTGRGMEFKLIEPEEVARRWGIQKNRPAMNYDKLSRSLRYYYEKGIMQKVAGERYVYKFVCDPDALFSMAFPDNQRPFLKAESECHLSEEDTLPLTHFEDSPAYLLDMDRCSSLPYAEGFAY
sequence,measurement,setting,value
GCCCAA,binding signal,[1],"1.08 fold enrichment (6-mer frequency, TF over GST control)"
same,binding signal,[2],"1.14 fold enrichment (6-mer frequency, TF over GST control)"
same,binding signal,[3],"1.06 fold enrichment (6-mer frequency, TF over GST control)"
same,binding signal,[4],"1.09 fold enrichment (6-mer frequency, TF over GST control)"
same,binding signal,[5],"1 fold enrichment (6-mer frequency, TF over GST control)"
same,binding signal,[6],"1.06 fold enrichment (6-mer frequency, TF over GST control)"
same,binding signal,[7],"1.11 fold enrichment (6-mer frequency, TF over GST control)"
same,binding signal,[8],"1.1 fold enrichment (6-mer frequency, TF over GST control)"
same,binding signal,[9],"1.12 fold enrichment (6-mer frequency, TF over GST control)"
same,binding signal,[10],"1.07 fold enrichment (6-mer frequency, TF over GST control)"
same,binding signal,[11],"1.24 fold enrichment (6-mer frequency, TF over GST control)"
same,binding signal,[12],"1.05 fold enrichment (6-mer frequency, TF over GST control)"
same,binding signal,[13],"1.08 fold enrichment (6-mer frequency, TF over GST control)"
same,binding signal,[14],"1.04 fold enrichment (6-mer frequency, TF over GST control)"
same,binding signal,[15],"1.09 fold enrichment (6-mer frequency, TF over GST control)"
same,binding signal,[16],"1.08 fold enrichment (6-mer frequency, TF over GST control)"
same,binding signal,[17],"1.02 fold enrichment (6-mer frequency, TF over GST control)"
